# Results taken from PubChem BioAssay (NCI).
# About 83,000 compounds went through this panel and 20% of them were active in at least one assay; those are over-represented in the sample as a whole.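 Activity criterion: percent growth below 10, measured after cells in 96-well plates were exposed to a single compound concentration for 48 hours.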 Values without a mark were called inactive. Calls of active or inactive are those of the source.
# Tests used:
# Test in all cases: NCI-60 one-dose screen, 48 h (100 = growth as untreated, 0 = no growth, -100 = all killed)
# Conditions in all cases: 10 µM unless noted
# HCT-15 colon = test system: HCT-15 colon
# HT29 colon = test system: HT29 colon
# SNB-19 CNS = test system: SNB-19 CNS
# U251 CNS = test system: U251 CNS
# PC-3 prostate = test system: PC-3 prostate
# SK-MEL-5 melanoma = test system: SK-MEL-5 melanoma
# UACC-62 melanoma = test system: UACC-62 melanoma
# LOX IMVI melanoma = test system: LOX IMVI melanoma
# SK-MEL-28 melanoma = test system: SK-MEL-28 melanoma
# SK-MEL-2 melanoma = test system: SK-MEL-2 melanoma
# EKVX NSCLC = test system: EKVX NSCLC
# SN12C renal = test system: SN12C renal
# UO-31 renal = test system: UO-31 renal
# ACHN renal = test system: ACHN renal
# CAKI-1 renal = test system: CAKI-1 renal
# A498 renal = test system: A498 renal
# CCRF-CEM leukemia = test system: CCRF-CEM leukemia
# MOLT-4 leukemia = test system: MOLT-4 leukemia
# TK-10 renal = test system: TK-10 renal
SMILES,growth (HCT-15 colon),growth (HT29 colon),growth (SNB-19 CNS),growth (U251 CNS),growth (PC-3 prostate),growth (SK-MEL-5 melanoma),growth (UACC-62 melanoma),growth (LOX IMVI melanoma),growth (SK-MEL-28 melanoma),growth (SK-MEL-2 melanoma),growth (EKVX NSCLC),growth (SN12C renal),growth (UO-31 renal),growth (ACHN renal),growth (CAKI-1 renal),growth (A498 renal),growth (CCRF-CEM leukemia),growth (MOLT-4 leukemia),growth (TK-10 renal)
CC(C)(C)n1cc(-c2ccnc(NCCCNS(=O)(=O)c3cccc(F)c3)c2)c(-c2cccc(O)c2)n1,-7.15% (active),12.6%,75.7%,49.9%,32.9%,26.1%,64.5%,-71.1% (active),47.2%,61%,51.5%,59.7%,57.8%,51.7%,56.2%,51.9%,39.6%,33.4%,
CN1CCN(Cc2ccc(NC(=O)c3cncc(C#Cc4cnc(N)c5ccncc45)c3)cc2C(F)(F)F)CC1,10.9%,9.95% (active),51.3%,37.3%,25.5%,11.9%,-28.8% (active),-83.9% (active),-3.08% (active),-25.2% (active),13.9%,6.05% (active),3.59% (active),2.28% (active),4.48% (active),-22.7% (active),14.2%,16.6%,
O=C(NNC(=O)N1c2ccccc2C=Cc2ccccc21)c1ccc2ccccc2c1,95.4%,88.6%,95.3%,92.6%,74.9%,92%,81.1%,93.6%,98.4%,98.5%,89%,90.5%,88%,96.1%,96.8%,94.1%,95%,94.9%,
COc1ccc(N=Cc2c(O)ccc3c2oc2cc(Cl)c(O)c(Cl)c23)cc1,86.6%,105%,104%,87.8%,103%,96.3%,84.2%,64.5%,141%,-1.58% (active),108%,102%,103%,96.2%,,107%,77.9%,89.1%,120%
CCOC(=O)c1ccc(NC(=O)N2CC(C)OC(C)C2)cc1 (configuration not stated),96.2%,101%,93.2%,97.4%,103%,99.7%,87.6%,96%,98.5%,113%,108%,,4.84% (active),96.7%,,80.6%,102%,99.9%,125%
COc1ccc(-c2nc(SCCC(C)C)nc(Nc3ccc(F)c(Cl)c3)c2C#N)cc1,84.9%,75.9%,77.9%,33.7%,80%,94.1%,97.5%,76.4%,105%,120%,55.7%,56.7%,56.6%,47.8%,,76.8%,71%,86.1%,62.6%
CCN(CC)c1ccc(N=O)cc1,3.87% (active),-3.9% (active),93.1%,42.9%,44.6%,87.2%,73.4%,15%,88.3%,90.8%,91.1%,,26%,6.07% (active),-13.4% (active),100%,21.4%,44.9%,47.3%
O=Nc1c(-c2cccc([N+](=O)[O-])c2)nc2ncccn12,73.7%,79.5%,94.3%,96.9%,66.5%,96.2%,92.8%,95.4%,115%,85.2%,108%,91.5%,-3.03% (active),29.1%,,103%,-27.2% (active),7.7% (active),85%
COc1cc(/C=N\NC(=O)CN2CCN(c3cc4c(cc3F)c(=O)c(C(=O)N/N=C/c3cc(OC)c(OC)c(OC)c3)cn4C3CC3)CC2)cc(OC)c1OC,101%,4.47% (active),19.1%,2.13% (active),-19.8% (active),-15.4% (active),-34.7% (active),-67.1% (active),-11.6% (active),-26.2% (active),55.2%,-25.8% (active),71.8%,93.7%,77.7%,46.6%,4.32% (active),0.748% (active),
CCO/C=N/C1=C(C#N)C(c2ccc(Cl)cc2)c2c(c3ccc(C)cc3[nH]c2=O)O1 (configuration not stated),91.1%,80.5%,84.7%,90.3%,83.5%,87.1%,67.6%,86.8%,101%,101%,69.5%,,49.6%,78.5%,49.7%,66.1%,87.3%,95.6%,116%
CCOC(=O)CC(=O)OC,102%,96.5%,96.3%,101%,95.3%,100%,104%,100%,104%,107%,99.1%,108%,90.4%,107%,,92.2%,97.5%,83.3%,106%
Clc1cccc(-c2cc(-c3ccc4c(c3)OCCO4)[nH]n2)c1,18.7% [25 µM],7.83% [25 µM] (active),45.7% [25 µM],27.4% [25 µM],37.1% [25 µM],5.53% [25 µM] (active),45.4% [25 µM],30.2% [25 µM],56% [25 µM],17.9% [25 µM],24.3% [25 µM],36.3% [25 µM],44.2% [25 µM],44.7% [25 µM],29% [25 µM],6.47% [25 µM] (active),17.9% [25 µM],25.8% [25 µM],
CCCCCCCCCCCCNC(=O)[C@H]1CSC(c2cc(Br)cs2)N1 (some centres not stated),3.37% (active),0.836% (active),74.5%,-52.6% (active),-35% (active),53.4%,-84.5% (active),-86.4% (active),-82% (active),-58.7% (active),-64% (active),,-76% (active),14.3%,77.9%,76.8%,-42.1% (active),-59.8% (active),-80.1% (active)
CCCCCc1cc[n+](CC(=O)c2ccc([N+](=O)[O-])cc2)cc1,94.4%,21.5%,87.9%,48.4%,59.5%,22%,91.1%,45.9%,106%,49.3%,72.8%,90.9%,72.1%,103%,,101%,89.2%,100%,74.6%
COc1ccc2[nH]c(=O)c(/C=N/Nc3nc(-c4ccccc4)cs3)c(O)c2c1,20.5%,70.2%,75.4%,44.3%,58.9%,65.2%,62.7%,60%,76%,83.1%,53.8%,73.8%,42.5%,48.6%,,94.9%,26.5%,35.2%,90.2%
C=C(C)[C@@H]1CC[C@]2(C(=O)O)CC[C@]3(C)[C@H](CC[C@@H]4[C@@]5(C)C[C@@H](CC#Cc6ccc(C(F)(F)F)cc6)[C@H](O)C(C)(C)[C@@H]5CC[C@]43C)[C@@H]12,36.2%,15.7%,30.8%,-4.28% (active),-52.2% (active),-32.9% (active),-31.5% (active),-53.5% (active),-40.8% (active),-27% (active),24.3%,17.6%,41%,31.2%,,-36.1% (active),-2.71% (active),4.32% (active),38.2%
